The campaign covered roughly 320,000 compounds. About 7,600 (2.4%) were called active. Another 3% or so got no clear call; they are omitted. Shown is part of a subset that was picked to be rich in actives. A number with no mark means an inactive call. Calls come from the whole dose curve; as a rule, active = well fitted activation curve with a large enough effect; inconclusive = small, poorly fitted or top-dose-only effect; inactive = no such curve, though single readings can be large or run the other way.
assay: qHTS Assay for NPC1 Promoter Activators; details: Huh7 NPC1 promoter luciferase reporter, 24 h; series mostly up to 9.22 µM; activation: at the top concentration; note: nearly all actives have a fitted effect of over 60% in size;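 for activation: reporter is driven by a mutant NPC1 promoter; % of control where 0% means no effect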
Summary of the method: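 Stably transfected Huh7 (NPC1 promoter→luciferase), 1500 cells/well in Opti-MEM + 10% FBS, 2 h settle, then compound 24 h at 37 °C. Luminescence after 10 min with Amplite reagent.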
Potency is the fitted concentration of half-maximal effect.

| SMILES | activation | Potency |
| --- | --- | --- |
| COc1ccc(C(=O)/C=C/c2ccc(OC3CSC3)cc2)cc1 | -2.72% | – |
| O=C(Nc1ccc(NC(=O)c2ccc3c(c2)OCO3)cc1)c1cccc(Cl)c1 | -0.441% | – |
| COc1c(Cl)cc(C(=O)Nc2ccc(Cl)cn2)cc1Cl | 25.4% | – |
| Cn1ccnc1SCC(=O)Nc1ccc2c(c1)OCCO2 | – | 2510 nM (active) |
| CC(C)c1cc(C(N)=O)c(NC(=O)c2cccc(COc3ccc(Br)cc3)c2)s1 | – | 2820 nM (active) |
| CCCCc1ccc(NC(=S)NCCCN2CCOCC2)cc1 | -3.36% | – |
| C(=N\Nc1ccc2ccccc2n1)/c1ccc2c(c1)OCO2 | – | 316 nM (active) |
| CC(C)CCNC(=O)c1ccc2c(Cl)c3c(nc2c1)CCC3 | – | 2000 nM (active) |
| CC(C)COC(=O)c1ccc(NC(=O)C2C3C=CC(C3)C2C(=O)O)cc1 (stereo not given) | – | 2240 nM (active) |
| CCCCCCCCC(=O)NCCOc1ccccc1 | -1.35% | – |
| C=CCN(CC=C)C(=O)CN1C(=O)c2ccccc2C1=O | -3.84% | – |
| Cc1cc(C(=O)OCC(=O)Nc2nnc(C(C)C)s2)c2ccccc2n1 | -1.33% | – |
| COc1ccc(-c2nnc3n2CCCCC3)cc1 | -1.97% | – |
| COC(=O)CSc1nc2ccccc2c(=O)n1Cc1ccccc1 | 3.25% | – |
| CCCc1nc2ccccc2c(=O)n1/N=C/c1ccc(O)c(O)c1 | -8.72% | – |
| C1=C(CCNc2ncnc3c2cnn3-c2ccccc2)CCCC1 | – | 1780 nM (active) |
| CCOc1ccc2oc(C(=O)N(CC)CC(=O)Nc3ccc(NC(C)=O)cc3)c(C)c2c1 | 5.68% | – |
| CN1CCN(S(=O)(=O)c2ccc(N3CCN(c4ccccc4O)CC3)c([N+](=O)[O-])c2)CC1 | 6.04% | – |
| Cc1ccc(NC(=O)Cn2c(C)csc2=O)cc1 | 13.8% | – |
| COc1cc(F)c(C2=CC(=O)CC(C)(C)C2)cc1F | -2.64% | – |
| O=C(NNC(=O)c1cc2c(s1)CCCC2)c1ccccc1 | 21.2% | – |
| Cc1c(/C=N\NC(=O)c2cc3ccccc3o2)c2ccccc2n1C | -28.8% | – |
| O=C(CCNC(=O)c1ccc(Br)cc1)NCCCc1ccccc1 | 0.35% | – |
| COCC1CCCN(Cc2nc(-c3ccc4c(c3)OCO4)no2)C1 (stereo not given) | 12.7% | – |
| COc1cc(/C=N/N2CCN(c3ccccc3)CC2)ccc1OC(C)=O | 1.6% | – |

| SMILES | activation | Potency |
| --- | --- | --- |
| Brc1ccc(-c2noc(-c3ccccc3)n2)o1 | – | 2240 nM (active) |
| Cc1cc(C)c(C#N)c(SCC(=O)N(CC(C)C)C2CCS(=O)(=O)C2)n1 (stereo not given) | -2.59% | – |
| Cc1occc1-c1nnc(SCC(=O)NC2CCCCC2)o1 | -1.6% | – |
| Cc1cc(C)cc(NC(=O)c2cccc(NC(=O)C3C4CC5OC(=O)C3C5C4)c2)c1 (stereo not given) | 0.703% | – |
| COc1ccc(-c2cc(C(F)(F)F)nc(NCc3cccnc3)n2)cc1 | 1.94% | – |
| CCCCn1nc(C(=O)Nc2cccc(C(=O)NC3CC3)c2)c2ccccc2c1=O | -1.73% | – |
| COc1ccc(-c2cn3ccc(C)cc3n2)cc1 | – | 112 nM (active) |
| CCOC(=O)c1ccc(N/C(=N/S(=O)(=O)c2ccccc2)c2ccccc2)cc1 | -1.97% | – |
| O=C(CSc1nc2ccc([N+](=O)[O-])cc2[nH]1)c1ccc(Cl)cc1 | 4.6% | – |
| Cc1[nH]c2ccccc2c1C(=O)C(C)Sc1nnc(C2CC2)o1 (stereo not given) | -0.654% | – |
| COc1ccc(/C=N/Nc2nc(-c3ccc(C)cc3)c(C#N)c(=O)[nH]2)cc1 | -2.06% | – |
| COc1ccc(NC(=O)c2ccc(C#CC(C)(C)O)cc2)cc1 | 8.18% | – |
| Cc1noc(C)c1/C=N/Nc1ccc2ccccc2n1 | – | 2820 nM (active) |
| COc1cc(OC)cc(C(=O)NNC(=O)CCOc2ccccc2OC)c1 | -0.0783% | – |
| CC(C)CN(Cc1c(O)ccc2c(=O)c(-c3ccccc3)coc12)CC(C)C | -1.85% | – |
| COCCN(C(=O)CSCc1ccc(C)cc1)c1c(N)n(CC(C)C)c(=O)[nH]c1=O | -2.34% | – |
| COc1cc(/C=N\Nc2ccc([N+](=O)[O-])cn2)ccc1OCC(=O)O | 1.45% | – |
| O=C(NCCCN1CCN(c2ccc(F)cc2)CC1)Nc1ccc([N+](=O)[O-])cc1 | -1.46% | – |
| Cc1nn(-c2ccc([N+](=O)[O-])cc2)c(N)c1-c1ccccc1 | – | 1580 nM (active) |
| Cc1cccc(C(=O)NC(=S)N2CCN(c3ccc([N+](=O)[O-])cc3)CC2)c1 | -0.538% | – |
| COc1ccc(CNC(=O)COC(=O)c2c(C)nn(-c3ccccc3)c2C)cc1OC | -2.19% | – |
| C[C@H](NC(=O)C1CC(=O)N(c2ccc3c(c2)OCCO3)C1)C(=O)N1CCC(C(=O)O)CC1 (stereo not given in full) | -3.35% | – |
| O=C(CSc1nnc(Nc2ccccc2F)s1)NC1CCCC1 | 4.95% | – |
| COc1cccc(/C=C/c2ccc3ccccc3n2)c1OC(C)=O | – | 1000 nM (active) |
| CC(=O)c1ccc2c(c1)OCCOCCOc1ccc(C(C)=O)cc1OCCOCCO2 | -10.2% | – |

| SMILES | activation | Potency |
| --- | --- | --- |
| NS(=O)(=O)c1ccc(CCNC(=O)COC(=O)COc2cccc(C(F)(F)F)c2)cc1 | -6.93% | – |
| Cc1cc(C(=O)COc2ccc(Br)cc2F)c(C)n1C1CC1 | 15.3% | – |
| COc1ccc(C)cc1NC(=O)CN1c2cccc3cccc(c23)S1(=O)=O | -1.54% | – |
| CN(C(=O)CSc1nnc(-c2ccc(C(C)(C)C)cc2)n1C)C1CCS(=O)(=O)C1 (stereo not given) | 1.03% | – |
| Cc1csc(NC(=O)C2CCN(S(=O)(=O)c3ccccc3)CC2)n1 | -2.06% | – |
| CCCc1cc(C(=O)Nc2ccc(C(=O)OC)cc2)cs1 | 4.68% | – |
| O=C(O)c1ccccc1C(=O)Nc1nc(-c2ccccc2)cs1 | 10.8% | – |
| CC(C)Sc1ncnc2c1cnn2-c1ccccc1 | – | 3550 nM (active) |
| Cc1ccc(OCc2cc(C(=O)N(C)CCc3ccccc3)no2)cc1C | – | 2820 nM (active) |
| CC(=O)Nc1cccc(-c2nc3ccccc3s2)c1C | 9.92% | – |
| CCc1ccc(NC(=O)N2CCN(c3ccccc3)CC2)cc1 | 9.63% | – |
| CCOC(=O)C1=C(c2ccccc2)O/C(=C(/C(=O)OC)C(F)(F)F)S1 | 10.5% | – |
| CC(C)CNS(=O)(=O)c1ccc(C(=O)Nc2ccc3c(c2)OCO3)cc1 | -9.44% | – |
| O=S(=O)(c1ccc(SCc2ccccc2)nc1)N1CCCCCC1 | 1.18% | – |
| O=C(COC(=O)CNC(=O)c1ccccc1F)NCC(F)(F)F | -10.8% | – |
| CCCn1c(=O)c(C(=O)Nc2cc(C)ccn2)c(O)c2ccccc21 | 1.51% | – |
| COc1ccc(C(=O)NCCSc2ccccc2C)cc1 | – | 1260 nM (active) |
| Cc1cc(CN(C)C(=O)c2cc(COc3ccc(C)c(C)c3)on2)n[nH]1 | – | 2510 nM (active) |
| CCOc1ccc(N2C(=O)CSC2=NC#N)cc1 | -0.127% | – |
| CCN(CC)S(=O)(=O)c1ccc(-c2cn3ccc(C)cc3n2)cc1 | – | 1260 nM (active) |
| CCn1nc(C(=O)OCC(=O)N2c3ccccc3CC2C)c2ccccc2c1=O (stereo not given) | -6.18% | – |
| CC(=O)Nc1cccc(-c2cnc3ccccc3n2)c1 | – | 2820 nM (active) |
| CCS(=O)(=O)n1nc(-c2ccc(OC)cc2)nc1SC | 27.4% | – |
| O=C(CNC(=O)c1ccccc1Br)NCCSc1ccc(Br)cc1 | -2.8% | – |
| COc1ccc(/C(O)=C2/C(=O)C(=O)N(c3nc(C)c(C)s3)C2c2ccco2)cc1 (stereo not given) | 2.32% | – |

| SMILES | activation | Potency |
| --- | --- | --- |
| O=C(CCNC(=O)c1ccc([N+](=O)[O-])cc1)NC1CCCCC1 | -0.237% | – |
| Cc1ccc(C(=O)Oc2coc(CSc3nnc(NC(=O)c4cccs4)s3)cc2=O)cc1C | 6.97% | – |
| Cc1ccc(S(=O)(=O)N2CCCCC2)cc1NC(=O)c1cccnc1 | -2.18% | – |
| CCN(CC(=O)Nc1ccccc1OC)C(=O)CC1CC2CCC1C2 (stereo not given) | -5.43% | – |
| Cc1c(O)c(C)c2c(c1O)C(=O)C[C@@H](c1ccccc1)O2 | 1.52% | – |
| Cc1ccc(C(=O)Nc2ccc(C)c(S(=O)(=O)N(C)C)c2)s1 | – | 2820 nM (active) |
| Cc1cccc(Nc2nnc(SCC(=O)c3c(N)n(C4CC4)c(=O)[nH]c3=O)s2)c1C | -5.99% | – |
| COc1ccc(NC(=O)Cn2cc(C(=O)c3ccncc3)c(=O)c3cc(C)ccc32)cc1Cl | -0.38% | – |
| CC(=O)NC(NC(=S)Nc1c(C)n(C)n(-c2ccccc2)c1=O)C(Cl)(Cl)Cl (stereo not given) | -2.49% | – |
| CCc1nc(SCC(=O)NNC(=O)c2ccc(C)cc2)c2ccccc2n1 | 1.99% | – |
| O=[N+]([O-])c1ccc(NC(=S)N2CCN(c3ccccn3)CC2)cc1 | 4.02% | – |
| COc1ccc(C(=O)N2CCN(c3ncccn3)CC2)cc1S(=O)(=O)N1CCOCC1 | -2.21% [at 1.84 µM] | – |
| COc1cc2c(cc1OC)CN(C(C)C(=O)Nc1cccc(S(=O)(=O)N3CCOCC3)c1)CC2 (stereo not given) | -0.418% | – |
| O=S(=O)(NCCCCCCNS(=O)(=O)c1c(F)cccc1F)c1ccc2c(c1)OCCO2 | 1.24% | – |
| O=C(COC(=O)c1ccc(O)cc1O)NNC(=O)c1cccs1 | -3.96% | – |
| O=C(NCc1cccnc1)C(=O)Nc1nc(-c2ccccc2)cs1 | 26.3% | – |
| O=C(COC(=O)c1cc(=O)[nH]c2ccccc12)NCc1cccc(Cl)c1 | -1.99% | – |
| CC1CCN(C(=O)CCNC(=O)c2ccccc2)CC1 | 21.9% | – |
| O=C(Cn1c2[n+](c3ccc(C(F)(F)F)cc31)CCCCC2)Nc1c(F)cccc1F | -5.85% | – |
| COCCNC(=O)c1ccc2nc(Cc3ccc(OC)c(OC)c3)oc2c1 | -30.7% | – |
| CCN(CC)CCn1c2c(c(SCC(=O)Nc3nc4ccccc4s3)nc1=O)CCCC2 | 0.104% | – |
| CC(C)C(=O)Nc1c(O)c2ccccc2[nH]c1=O | 0.926% | – |
| Cc1ccc(-n2ncc3c(Nc4cccc(C(=O)O)c4)ncnc32)cc1 | – | 794 nM (active) |
| CS(=O)(=O)Nc1ccccc1C(=O)OCC(=O)NC1CC1 | 6.22% | – |
| S=C(NNC(=S)NC1CC2CCC1C2)NC1CC2C=CC1C2 (stereo not given) | -0.848% | – |
